We go through 90 compounds from PubChem BioAssay AID488856 (Sanford-Burnham Center for Chemical Genomics, 2010).

Out of some 1,400 compounds screened, about 50 (4%) were called active. The list is a sample of the results. Unmarked numbers belong to inactive results.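 Rule for the calls: active = mean inhibition across replicates above about 26% (limit read from the data); inactive = the rest.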

Sequence of Caspase-3 (Homo sapiens) (P42574 whole entry, looked up): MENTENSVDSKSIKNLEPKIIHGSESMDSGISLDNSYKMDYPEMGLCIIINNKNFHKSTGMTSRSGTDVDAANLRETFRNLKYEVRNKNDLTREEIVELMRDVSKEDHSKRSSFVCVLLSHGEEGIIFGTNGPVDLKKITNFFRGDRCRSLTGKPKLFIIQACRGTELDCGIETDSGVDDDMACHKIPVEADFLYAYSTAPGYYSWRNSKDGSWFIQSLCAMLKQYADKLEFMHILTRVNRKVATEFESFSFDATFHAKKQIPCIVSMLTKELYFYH

This assay concerns the target Caspase-3 (Homo sapiens) (UniProt P42574). In words: CASP3 inhibitor validation, counterassay for project on UBE2N polyubiquitination blockers, biochemical, one dose (AID 488856).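 Note: plate controls were DMSO with caspase-3 for no effect and DMSO wells lacking enzyme for full effect.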 The conditions noted are these: Recombinant caspase-3, Caspase-Glo 3/7 luminescence, 60 min; at 20 µM; hits give high values.
Turning to `Cc1ccc(N(C(=O)c2snc(C(N)=O)c2N)C(C(=O)NCC2CCCO2)c2c[nH]c3ccccc23)cc1` (stereo not given), the inhibition was 0.8%.

In the case of `NC[C@H](Cc1ccccc1)NCCc1cc(C(F)(F)F)cc(C(F)(F)F)c1`, the inhibition was -2.6%.

Regarding `CCC(C(=O)NC1CCCC1)N(C(=O)c1snc(C(N)=O)c1N)c1ccc2c(c1)OCCO2` (stereo not given), the inhibition is 1.4%.

`C=C1c2c(Cl)ccc(O)c2C(O)=C2C(=O)[C@]3(O)C(O)=C(C(N)=O)C(=O)[C@@H](N(C)C)[C@@H]3[C@@H](O)C12` (stereo not given in full): the inhibition is 1.1%.

Turning to `COc1cccc(Cn2cnc3c([N+](=O)[O-])c(C)c(C)cc32)c1`, the inhibition was -0.7%.

Take `CN(C)CCCN(C(=O)c1ccc(S(=O)(=O)N2CCCCCC2)cc1)c1nc2cc3c(cc2s1)OCCO3`: the inhibition is 1.4%.

`O=C(CCCCCN1C(=O)c2cccc3cccc(c23)C1=O)NCc1ccco1`: the inhibition is -1.7%.

Take `C[C@@H](CN1CCC[C@H]1CN1C(N)=NC[C@@H]1Cc1ccccc1)N1C[C@@H](Cc2ccccc2)N(CCCC2CCCC2)C1=N`: the inhibition is 1.4%.

Take `CN(C)CCCN(C(=O)c1ccc(S(=O)(=O)N2CCCCCC2)cc1)c1nc2ccc(Br)cc2s1`: the inhibition was 0.1%.

With `COc1ccnc2c1c(=O)n(Cc1cccc(F)c1)c(=O)n2C`, the inhibition was -0.3%.

Consider `NC(N)=N/N=C/c1ccc(OCc2ccc(Cl)cc2Cl)cc1`, for which the inhibition was -1.8%.

As to `O=C(COC(=O)Cn1cnc2ccccc2c1=O)NCc1ccccc1Cl`, the inhibition is -0.6%.

As for `CCN(CC)CCC(c1cc(OC)c(OC)c(OC)c1)c1c(OC)cc(OC)c2c(-c3ccccc3)cc(=O)oc12` (stereo not given), the inhibition was -2%.

In the case of `O=c1cc(CO)oc(C(Nc2cccc(C(F)(F)F)c2)c2ccccn2)c1O` (stereo not given), the inhibition is -1.4%.

As to `O=C(CCCCCn1c(=O)[nH]c2ccccc2c1=O)NCCc1c[nH]c2ccccc12`, the inhibition is -2%.

`COc1ccc(/C=N\NC(=O)c2sc(N)nc2C)cc1OC`: the inhibition is 23%.

Take `C#CCOCCOCCOCCNc1nc(N2CCN(C(=O)C([C@@H](C)O)n3cc([C@@H](N)CCCCN)nn3)CC2)nc(N2CCN(C(=O)[C@H](CCCCN)n3cc(CN)nn3)CC2)n1` (stereo not given in full): the inhibition was 1.6%.

For `CSCCC(NC(=O)c1ccc(Cl)cc1Cl)C(=O)NNC(=O)c1csc(N2CCOCC2)n1` (stereo not given), the inhibition is 1.1%.

As to `COc1ccc2sc(-c3ccc(S(C)(=O)=O)cc3)c(C#Cc3cncn3C)c2c1`, the inhibition is 0.2%.

On to `CCCCCCCCCCOC(=O)Cn1c(COc2cccc(OC)c2)[n+](C)c2ccccc21`, for which the inhibition is 3.3%.

Consider `NC(N)=Nc1nc(-c2ccccc2)c2cc(Cl)ccc2n1`, for which the inhibition was -2.7%.

As to `Cc1ccc(NC(=O)c2cnc(SCC(=O)NCC3CCCO3)n(C)c2=O)cc1` (stereo not given), the inhibition is 96.8% (active).

Take `Cc1nc(N2CCN(c3ccccn3)CC2)c2c(C)c(C(=O)Nc3ccc(F)cc3)sc2n1`: the inhibition is -2.6%.

`COc1ccc(C(CNC(=O)c2ccc(S(=O)(=O)Nc3ccccc3F)cc2)N(C)C)cc1` (stereo not given): the inhibition is 2.2%.

For the compound `CC(=O)Nc1ccc(NC(=O)c2sc3nc4c(c(-c5ccc(C)cc5)c3c2N)CCC4)cc1`, the inhibition was 4.6%.

As to `C#CCOCCOCCOCCNc1nc(N2CCN(C(=O)C([C@@H](C)CC)n3cc(C(N)COC(=O)C(F)(F)F)nn3)CC2)nc(N2CCN(C(=O)[C@H](CCCCN)n3cc(C(N)CC(C)C)nn3)CC2)n1` (stereo not given in full), the inhibition was -1%.

As to `CCOC(=O)C1=C(c2ccccc2)O/C(=C(/C(=O)OC)C(F)(F)F)S1`, the inhibition is 1.4%.

As to `c1ccc2c(CCN3CCNC[C@H]3Cc3cccc4ccccc34)cccc2c1`, the inhibition was 5%.

Consider `NC(=O)NC(CC(=O)NNC(=O)c1ccccn1)c1ccc(Cl)cc1` (stereo not given), for which the inhibition is -0.9%.

For the compound `CN(C(=O)CN(CCO)CC(=O)N(C)C(C)(C)Cc1ccccc1)C(C)(C)Cc1ccccc1`, the inhibition is -0.1%.

In the case of `COc1ccc(-c2nnc3ccc(SCc4ccccc4)nn23)cc1`, the inhibition is -6.5%.

Consider `Cn1c(C(=O)NCCCN2CCN(c3cccc(Cl)c3)CC2)cc2c(=O)n(C)c3ccccc3c21`, for which the inhibition is 1.8%.

As for `Cc1cccc(OCC(O)CN2CCN(CCN3C(=O)c4cccc5cccc(c45)C3=O)CC2)c1C` (stereo not given), the inhibition was 2.6%.

In the case of `COc1cccc2sc3cc(NCC[C@@H]4CCCN4C)ccc3c(=O)c12`, the inhibition is 63.1% (active).

With `CCN1C(=NCc2ccc(OC)cc2)N[C@@H](CCc2ccccc2)[C@H](C(=O)NCc2ccc(OC)cc2)[C@H]1C`, the inhibition was -3.2%.

In the case of `Cc1ccc(NC2=C(Cl)C(=O)OC2OC(=O)c2ccccc2C)cc1` (stereo not given), the inhibition was 0.6%.

With `CN(C)CC(O)COc1ccc(C(C)(C)c2ccc(OCC(O)CN(C)C)cc2)cc1` (stereo not given), the inhibition was 3.6%.

With `Cc1cccc(-c2nc3ccc(C(=O)NCCN4CCN(C)CC4)cc3nc2-c2cccc(C)c2)c1`, the inhibition is -4%.

In the case of `COc1ccc(C(CNC(=O)c2cccc(NS(=O)(=O)c3ccc(C)c(F)c3)c2)N2CCCC2)cc1` (stereo not given), the inhibition is 0.9%.

With `COc1cccc(N(C(=O)c2snc(C(N)=O)c2N)C(C(=O)NCC2CCCO2)c2c[nH]c3ccccc23)c1` (stereo not given), the inhibition is -8.9%.

For `COc1ccc(-c2sc3ccccc3c2-c2ccc(OCCN3CCOCC3)cc2)cc1`, the inhibition is 0.1%.

Turning to `S=c1nc2ccccc2c2nc(-c3cccnc3)[nH]n12`, the inhibition is 16%.

With `C#CCOCCOCCOCCNc1nc(N2CCN(C(=O)CCCCCCCCCCNC(=O)Cn3cc(CCCCCN)nn3)CC2)nc(N2CCN(C(=O)CCCCCCCCCCNC(=O)[C@H](CO)n3cc(CCCSC)nn3)CC2)n1`, the inhibition was 3%.

`CC(C)n1cnc2c(Nc3cccc(Cl)c3)nc(N(CCO)CCCO)nc21`: the inhibition was -1.5%.

With `COc1ccc2sc(-c3ccccc3OC)c(-c3ccc(OCCN4CCCC4)cc3)c2c1`, the inhibition is -2.6%.

Turning to `CCOC(=O)c1ccc(NC(=O)c2nc[nH]c2C(=O)NCc2ccccc2)cc1`, the inhibition is 1.9%.

In the case of `Cc1cccc(-n2cnc(C(=O)NNC(=S)Nc3ccccc3)c2)n1`, the inhibition is 0%.

For the compound `CCOC(=O)N1CCN(C(=O)Cc2ccc(-n3c(=S)[nH]c4ccccc4c3=O)cc2)CC1`, the inhibition is -0.5%.

As to `C#CCOCCOCCOCCNc1nc(N2CCN(C(=O)CCCCCCCCCCNC(=O)[C@H]([C@@H](C)CC)n3cc(CCCCN=C(N)N)nn3)CC2)nc(N2CCN(C(=O)CCCCCCCCCCNC(=O)[C@H](CO)n3cc(CCCSC)nn3)CC2)n1`, the inhibition is -0.7%.

`Cc1c(CN2CCC(CO)(CCOc3ccccc3)CC2)[nH]c2ccc(Cl)cc12`: the inhibition is -3.8%.

Regarding `COc1ccccc1-c1sc2ccccc2c1-c1ccc(C(C)=O)cc1`, the inhibition was 12.1%.

Consider `CCN1CCN(CCNC(=O)c2ccc(/C=C3/Sc4ccccc4N(Cc4cccc(C)c4)C3=O)cc2)CC1`, for which the inhibition is 2.4%.

Take `N#Cc1c(-c2ccc(Cl)cc2)c2c([nH]c1=S)CCCC2`: the inhibition was -1.9%.

Take `C#CCOCCOCCOCCNc1nc(N2CCN(C(=O)C(Cc3ccc(O)cc3)n3cc(C(N)CC(C)C)nn3)CC2)nc(N2CCN(C(=O)C(Cc3ccc(O)cc3)n3cc(C(N)C(C)CC)nn3)CC2)n1` (stereo not given): the inhibition is 0.7%.

Take `CC1CN(C(=O)CCC(=O)NCCCN2CCC(Cc3ccccc3)CC2)c2cc(Cl)ccc2O1` (stereo not given): the inhibition is 0.6%.

As to `CN1CCC(CN)(N2CCN(c3ccccc3)CC2)CC1`, the inhibition was -2.2%.

With `Cc1ccc(C(C(=O)NCC2CCCO2)N(C(=O)c2snc(C(N)=O)c2N)c2ccc(C(C)C)cc2)o1` (stereo not given), the inhibition was -0.8%.

For the compound `CC1(C)Cc2ccccc2-c2[nH]c(=S)[nH]c(=O)c21`, the inhibition is 2.3%.

Turning to `CCCCN(CCCC)CCC(O)c1cc2c(Cl)cc(Cl)cc2c2cc(C(F)(F)F)ccc12` (stereo not given), the inhibition is 3.4%.

As to `CC[C@@H](C)[C@@H]1CN([C@@H](C)CN2CCC[C@H]2CN2C(N)=NC[C@H]2C(C)C)C(=N)N1CCc1ccc(Cl)c(Cl)c1`, the inhibition is 2.5%.

`CCN(CC)CCNC(=O)c1ccc(NC(=O)c2cc(-c3ccncc3)nc3ccccc23)cc1`: the inhibition was -3.4%.

On to `COc1ccc(N(C(=O)c2snc(C(N)=O)c2N)C(C(=O)NC2CCCC2)c2ccco2)cc1OC` (stereo not given), for which the inhibition was -0.3%.

In the case of `C#CCOCCOCCOCCNc1nc(N2CCN(C(=O)CCCCCCCCCCNC(=O)[C@H](CCCCN)n3cc(C)nn3)CC2)nc(N2CCN(C(=O)CCCCCCCCCCNC(=O)[C@H](CO)n3cc(CCCSC)nn3)CC2)n1`, the inhibition is -3.2%.

As for `COC(=O)c1cc(-c2cccs2)nc2ccccc12`, the inhibition was -2.9%.

Consider `CCCCN(C)CCCNC(=O)c1cc(-c2cccs2)nc2ccccc12`, for which the inhibition was -3.7%.

Turning to `CCN(CC(=O)NCc1cccs1)C(=O)c1cccc(S(=O)(=O)Nc2ccccc2OC)c1`, the inhibition was -1.4%.

As to `OCCNc1nc(Nc2ccc(Cl)c(Cl)c2)nc2ccccc12`, the inhibition is -0.1%.

Consider `CC1CC(C)(C)n2c(O)c(N=NC(N)=S)c3cccc1c32` (stereo not given), for which the inhibition is -2.8%.

Consider `Cc1cc(C)c(NC(=O)C[N+](C)(C)CC(O)COc2cccc3ccccc23)c(C)c1` (stereo not given), for which the inhibition was -2.3%.

Regarding `CCOC(=O)[C@@H]1[C@H]2COc3cc(OC)ccc3[C@H]2N2C(=O)N(c3ccc(F)cc3)C(=O)[C@]12C`, the inhibition was 3.4%.

Regarding `CN(C)c1ccnc2sc3c(=O)n(Cc4ccccc4)cnc3c12`, the inhibition is -2.2%.

As for `CN1CCN(CCCNC(=O)c2ccc(/C=C3\Oc4ccccc4N(Cc4ccc(Cl)cc4)C3=O)cc2)CC1`, the inhibition was -0.4%.

With `CCOCCCNC(=O)c1cn(CC(C)C)c(=O)c2c1c1ccccc1n2C`, the inhibition was -2.3%.

For the compound `CCCC[C@@H]1CN=C(N)N1CCc1cc(C(F)(F)F)cc(C(F)(F)F)c1`, the inhibition is 0.9%.

Take `Cc1ncc(CO)c(/C=N/NC(=O)c2cccc(S(=O)(=O)N3CCCC3)c2)c1O`: the inhibition is -0.5%.

In the case of `O=c1cc(CO)oc(C(Nc2cccc([N+](=O)[O-])c2)c2ccccn2)c1O` (stereo not given), the inhibition is 1.9%.

Turning to `CCOc1ccc2nc(N(CCCN(C)C)C(=O)c3ccc(C(=O)c4ccccc4)cc3)sc2c1`, the inhibition is 3.4%.

Consider `CCCOc1ccc(Cl)cc1Nc1nc(NCCO)nc(N2CCCC2)n1`, for which the inhibition was 6.6%.

`CCOC(=O)c1cccc(NS(=O)(=O)c2c(C(=O)N3CCCCCC3)c(C)n(C)c2C)c1`: the inhibition was -2.7%.

As to `CC(=O)NC(=S)NNC(=O)c1ccc(Br)cc1`, the inhibition is 6.4%.

Regarding `Cc1ccccc1C(=O)OC1OC(=O)C(Cl)=C1Nc1ccccc1` (stereo not given), the inhibition is -0.3%.

As for `CCOc1ccc(N(C(=O)c2snc(C(N)=O)c2N)C(C(=O)NCC2CCCO2)c2c[nH]c3ccccc23)cc1` (stereo not given), the inhibition was -4.2%.

As to `O=c1c2c(nc3n1CCCCC3)sc1c(O)cccc12`, the inhibition is 77.2% (active).

With `COc1ccc(-n2nnnc2-c2nc3ccccc3s2)cc1`, the inhibition was 85.5% (active).

On to `Cc1ccc(C(=O)N/C(=C/c2ccc(-c3cccc([N+](=O)[O-])c3)o2)C(=O)NCCCN(C)C)cc1`, for which the inhibition is -0.7%.

`Cc1ccc(-c2noc(CCC(=O)Nc3ccccc3N3CCN(C)CC3)n2)cc1`: the inhibition is -3.5%.

On to `O=S(=O)(c1ccc(NC(=S)NN=C(C2CC2)C2CC2)cc1)N1CCOCC1`, for which the inhibition is 3.2%.

For `COc1ccccc1NC(=O)CSc1nnc(-c2ccoc2C)n1CCc1ccccc1`, the inhibition is -0.3%.

On to `C#CCOCCOCCOCCNc1nc(N2CCN(C(=O)[C@H](CCCCN)n3cc([C@@H](N)C(C)CC)nn3)CC2)nc(N2CCN(C(=O)[C@H](Cc3ccc(O)cc3)n3cc([C@@H](N)C(C)CC)nn3)CC2)n1` (stereo not given in full), for which the inhibition is -3.4%.

As for `c1ccc(C[C@H]2CNCCN2CCC23CC4CC(CC(C4)C2)C3)cc1`, the inhibition was -0.9%.

For orientation: inhibition means the relative decrease from the control value, in per cent.
